# Assay results reported in PubChem BioAssay.
# For part of these data: Results with a measured potency or affinity are listed apart. The list shows a part of the results. Active and inactive are the calls of the source. Unless noted, how the calls were made is not given here.
# How the values were obtained:
# [1] = target: Ras-related C3 botulinum toxin substrate 1 (Homo sapiens) (UniProt P63000); assay: wildtype Rac1 GTP binding inhibitors, dose response, biochemical, multiplex bead flow cytometry (AID 1340;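 active means dose curve with midpoint inside tested range, moderate steepness, plateau gap beyond fit error, low compound glow and bead-link interference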); conditions: GST-Rac1 beads, Bodipy-FL-GTP binding; at 100 µM (top of the series) unless noted
# [2] = target: Regulator of G-protein signaling 4 (Homo sapiens) + Guanine nucleotide-binding protein G(o) subunit alpha (Homo sapiens) (UniProt P49798+P09471); assay: modulators of RGS–Galpha-o binding, primary screen, biochemical, multiplexed beads, flow cytometry, RGS4/7/8/16/19 (AID 1504); conditions: multiplexed bead flow cytometry, at 10 µM;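 further: fluorescently labeled Galpha-o bound to GDP with aluminium fluoride binding biotinylated RGS beads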
# Chain of Regulator of G-protein signaling 4 (Homo sapiens) + Guanine nucleotide-binding protein G(o) subunit alpha (Homo sapiens) (P09471 whole entry, looked up): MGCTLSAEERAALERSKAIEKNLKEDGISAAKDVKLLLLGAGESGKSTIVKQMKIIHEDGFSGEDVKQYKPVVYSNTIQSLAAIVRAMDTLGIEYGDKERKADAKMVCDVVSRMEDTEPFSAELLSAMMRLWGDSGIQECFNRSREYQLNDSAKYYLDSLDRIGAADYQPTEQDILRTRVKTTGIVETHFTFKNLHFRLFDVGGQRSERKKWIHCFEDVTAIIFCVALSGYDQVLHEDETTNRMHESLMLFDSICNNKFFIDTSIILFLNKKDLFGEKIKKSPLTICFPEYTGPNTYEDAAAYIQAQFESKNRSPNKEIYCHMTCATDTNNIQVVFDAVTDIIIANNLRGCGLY
# Chain of Regulator of G-protein signaling 4 (Homo sapiens) + Guanine nucleotide-binding protein G(o) subunit alpha (Homo sapiens) (P49798 whole entry, looked up): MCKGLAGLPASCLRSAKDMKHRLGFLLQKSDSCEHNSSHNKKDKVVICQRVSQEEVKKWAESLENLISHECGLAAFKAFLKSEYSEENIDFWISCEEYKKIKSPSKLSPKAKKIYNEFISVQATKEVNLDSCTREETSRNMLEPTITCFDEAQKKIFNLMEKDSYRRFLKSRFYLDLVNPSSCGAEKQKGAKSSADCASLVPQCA
# [3] = target: GTPase HRas (Homo sapiens) (UniProt P01112); assay: activated Ras mutant GTP binding inhibitors, dose response, biochemical, multiplex bead flow cytometry (AID 1341;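 active means dose-response curve with midpoint inside the tested range, moderate steepness, significant amplitude and little compound fluorescence or bead-attachment interference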;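 further: GST-tagged constitutively activated Ras mutant immobilized on beads and multiplexed with other GTPases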)
# [4] = LAP4-GFP expression modulators in yeast, confirmation, cell-based, second cherry pick, flow cytometry (AID 2621;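 active means GFP signal as percent of the solvent control above about 150%, meaning raised reporter expression, limit read from the data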;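 further: ratio of well median GFP fluorescence to plate DMSO mean so 100% = DMSO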); conditions: S. cerevisiae LAP4-GFP strain, 3 h, at 10 µM, stronger effect = higher value
# [5] = modulators of MEP2-GFP levels in yeast, confirmation, S. cerevisiae, flow cytometry GFP, second cherry picks (AID 2622;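 active means GFP signal above 150% of the solvent control wells, that is a rise of more than half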;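 further: median channel GFP fluorescence of all gated yeast cells per well; ratio of median GFP to plate DMSO average so 100% = DMSO level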); conditions: S. cerevisiae MEP2-GFP strain, 3 h, at 10 µM, stronger effect = higher value
# [6] = RPL19A-GFP modulators in TOR pathway yeast, confirmation, cell-based, S. cerevisiae, flow cytometry, second cherry pick (AID 2623;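 active means under 65% GFP response relative to DMSO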;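 further: median GFP channel fluorescence per well over the all cells gate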); conditions: S. cerevisiae RPL19A-GFP strain, 3 h, at 10 µM, stronger effect = lower value, 100% means same as DMSO wells
# [7] = modulators of CIT2-GFP expression in yeast, confirmation, flow cytometry, second cherry pick, single plex (AID 2624;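 active means GFP response vs DMSO above about 150%, limit read from the data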;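 further: median green fluorescence per well over all gated yeast cells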); conditions: S. cerevisiae CIT2-GFP strain, 3 h, at 10 µM, stronger effect = higher value, DMSO control wells read 100%
# [8] = AGP1-GFP expression modulators, hit retest, confirmation, cell-based, flow cytometry, S. cerevisiae, cherry pick set 2 (AID 2643;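 active means over 150 percent of DMSO response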;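 further: median GFP channel fluorescence over all cells without mother daughter split; sample median GFP divided by mean DMSO control so 100% equals DMSO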); conditions: S. cerevisiae AGP1-GFP strain, 3 h, at 10 µM, stronger effect = higher value
# [9] = AGP1-GFP expression modulators, hit retest, confirmation, cell-based, flow cytometry, S. cerevisiae, cherry picks (AID 2273;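 active means GFP response above 150% of the DMSO level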;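 further: median GFP channel fluorescence over the whole cell population gate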); conditions: S. cerevisiae AGP1-GFP strain, 3 h, at 10 µM
# [10] = target: Integrin beta-1 (Homo sapiens) + Integrin alpha-4 (Homo sapiens) (UniProt P13612+P05556); assay: inhibition of HUTS-21 binding to VLA-4, pilot screen, VLA-4 allosteric modulator project, U937 cells, HUTS-21 mAb, flow cytometry, validation set (AID 2674;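 active means inhibition above 50%, about 3 SD of the validation set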;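 further: antibody binding induced by the VLA-4 ligand LDV present at three times its Kd; 0% = LDV ligand with antibody and no compound and 100% = antibody without LDV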); conditions: HUTS-21 LIBS mAb binding, at 6.7 µM, stronger effect = higher value, binding induced by LDV ligand
# Chain of Integrin beta-1 (Homo sapiens) + Integrin alpha-4 (Homo sapiens) (P05556 whole entry, looked up): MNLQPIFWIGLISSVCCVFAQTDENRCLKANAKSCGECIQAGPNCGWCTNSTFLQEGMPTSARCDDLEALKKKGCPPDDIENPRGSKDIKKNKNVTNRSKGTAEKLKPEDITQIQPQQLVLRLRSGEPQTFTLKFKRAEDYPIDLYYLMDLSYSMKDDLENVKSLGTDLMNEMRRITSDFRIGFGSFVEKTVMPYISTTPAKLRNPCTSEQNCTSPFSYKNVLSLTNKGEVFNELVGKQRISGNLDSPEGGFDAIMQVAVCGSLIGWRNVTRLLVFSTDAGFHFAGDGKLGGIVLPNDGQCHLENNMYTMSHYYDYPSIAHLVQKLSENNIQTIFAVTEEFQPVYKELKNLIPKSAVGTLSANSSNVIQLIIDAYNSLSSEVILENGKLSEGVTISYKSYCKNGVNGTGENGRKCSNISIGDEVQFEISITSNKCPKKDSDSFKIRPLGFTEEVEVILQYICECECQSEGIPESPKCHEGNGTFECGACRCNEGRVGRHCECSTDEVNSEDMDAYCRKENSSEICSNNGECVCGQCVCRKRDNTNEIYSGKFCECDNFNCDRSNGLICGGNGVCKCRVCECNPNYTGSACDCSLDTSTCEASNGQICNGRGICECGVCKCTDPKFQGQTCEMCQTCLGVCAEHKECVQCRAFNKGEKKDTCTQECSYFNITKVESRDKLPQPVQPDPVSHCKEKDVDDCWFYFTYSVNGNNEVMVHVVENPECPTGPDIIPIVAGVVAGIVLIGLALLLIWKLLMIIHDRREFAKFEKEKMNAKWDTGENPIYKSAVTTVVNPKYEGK
# Chain of Integrin beta-1 (Homo sapiens) + Integrin alpha-4 (Homo sapiens) (P13612 whole entry, looked up): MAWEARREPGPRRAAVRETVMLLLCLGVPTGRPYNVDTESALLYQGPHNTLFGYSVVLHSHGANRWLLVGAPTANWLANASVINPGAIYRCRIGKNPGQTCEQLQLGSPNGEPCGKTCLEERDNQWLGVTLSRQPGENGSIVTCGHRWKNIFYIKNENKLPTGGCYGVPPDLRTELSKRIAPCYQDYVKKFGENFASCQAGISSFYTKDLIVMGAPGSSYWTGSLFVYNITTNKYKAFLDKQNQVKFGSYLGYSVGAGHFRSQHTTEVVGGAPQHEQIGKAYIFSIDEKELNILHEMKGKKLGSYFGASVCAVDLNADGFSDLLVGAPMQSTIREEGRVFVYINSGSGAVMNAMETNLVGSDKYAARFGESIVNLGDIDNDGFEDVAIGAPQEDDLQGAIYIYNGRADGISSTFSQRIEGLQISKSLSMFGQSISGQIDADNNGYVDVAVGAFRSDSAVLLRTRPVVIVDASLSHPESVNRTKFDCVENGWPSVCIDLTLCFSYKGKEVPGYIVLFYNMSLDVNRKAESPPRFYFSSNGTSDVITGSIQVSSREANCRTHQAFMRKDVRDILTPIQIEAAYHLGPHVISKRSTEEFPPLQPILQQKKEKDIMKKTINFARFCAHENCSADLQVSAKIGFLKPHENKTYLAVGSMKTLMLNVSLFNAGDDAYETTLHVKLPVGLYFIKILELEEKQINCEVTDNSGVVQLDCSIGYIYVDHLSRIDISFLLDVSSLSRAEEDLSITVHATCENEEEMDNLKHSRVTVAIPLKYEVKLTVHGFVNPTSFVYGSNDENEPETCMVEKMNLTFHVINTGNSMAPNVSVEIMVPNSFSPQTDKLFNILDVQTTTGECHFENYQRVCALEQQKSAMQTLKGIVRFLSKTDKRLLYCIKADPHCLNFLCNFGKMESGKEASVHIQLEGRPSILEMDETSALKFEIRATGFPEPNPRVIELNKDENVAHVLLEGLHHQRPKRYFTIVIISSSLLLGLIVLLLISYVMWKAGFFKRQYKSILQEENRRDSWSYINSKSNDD
# [11] = superoxide lowering in aged yeast cells, pilot screen, validation compound set (AID 2706;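 active means superoxide response below 65% of plate, a cut near 3 SD across the whole screen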;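 further: yeast exposed to compound for one week at 30 degrees C before staining; 100% = mean of all compound wells on the same plate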); conditions: S. cerevisiae aging, superoxide DHE fluorescence; at 10 µM; stronger effect = lower value
# [12] = target: Beta-adrenergic receptor kinase 1 (Homo sapiens) (UniProt P25098); assay: GRK2 binders displacing RNA aptamer, biochemical, validation, human GRK2, bead flow cytometry (AID 488806;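 active means aptamer binding inhibition above 30%, about 3 SD of noise from non-fluorescent compounds; inactive means inhibition at or below 30%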); conditions: bead-bound GRK2, FAM-aptamer displacement, at 10 µM, stronger effect = higher value
# [13] = target: Beta-2 adrenergic receptor (Homo sapiens) (UniProt P07550); assay: beta2AR agonists driving receptor internalization, pilot screen, cell-based, FAP fluorogen, flow cytometry, validation set (AID 504459;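 active means percent response above 42, roughly 3 SD of non-fluorescent test compounds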;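 further: agonist-driven loss of surface beta2AR via internalization measured by FAP dye flow cytometry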); conditions: Am2.2-beta2AR cells, FAP surface receptor flow cytometry; at 10 µM; stronger effect = higher value
# Chain of Beta-2 adrenergic receptor (Homo sapiens) (P07550 whole entry, looked up): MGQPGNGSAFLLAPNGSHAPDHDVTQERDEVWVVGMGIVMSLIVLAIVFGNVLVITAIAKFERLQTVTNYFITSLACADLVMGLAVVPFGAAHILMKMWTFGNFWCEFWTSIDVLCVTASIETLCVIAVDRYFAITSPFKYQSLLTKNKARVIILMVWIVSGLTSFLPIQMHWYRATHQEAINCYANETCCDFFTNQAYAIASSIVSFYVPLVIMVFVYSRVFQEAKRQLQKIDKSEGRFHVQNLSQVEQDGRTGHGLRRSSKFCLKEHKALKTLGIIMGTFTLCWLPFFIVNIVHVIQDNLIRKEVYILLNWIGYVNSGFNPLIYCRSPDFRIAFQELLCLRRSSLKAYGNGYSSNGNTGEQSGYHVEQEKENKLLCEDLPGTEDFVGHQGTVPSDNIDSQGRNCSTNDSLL
# [14] = target: AP-2 complex subunit beta (Homo sapiens) (UniProt P63010); assay: inhibitors of arrestin peptide binding to AP2, pilot screen, biochemical, validation set, GST-AP2 beads, flow cytometry (AID 504541;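 active means inhibition above 54%, about 3 SD of non-fluorescent compounds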;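 further: AP2 carries R879A mutation and is captured from E. coli lysate; bead-bound FITC arrestin peptide fluorescence measuring arrestin peptide binding to AP2; 0% = DMSO wells and 100% = excess unlabeled arrestin peptide control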); conditions: FITC arrestin peptide, at 10 µM, stronger effect = higher value, AP2 beta2 appendage fragment, R879A mutant
# Chain of AP-2 complex subunit beta (Homo sapiens) (P63010 whole entry, looked up, the tested form may be a part, one chain of several): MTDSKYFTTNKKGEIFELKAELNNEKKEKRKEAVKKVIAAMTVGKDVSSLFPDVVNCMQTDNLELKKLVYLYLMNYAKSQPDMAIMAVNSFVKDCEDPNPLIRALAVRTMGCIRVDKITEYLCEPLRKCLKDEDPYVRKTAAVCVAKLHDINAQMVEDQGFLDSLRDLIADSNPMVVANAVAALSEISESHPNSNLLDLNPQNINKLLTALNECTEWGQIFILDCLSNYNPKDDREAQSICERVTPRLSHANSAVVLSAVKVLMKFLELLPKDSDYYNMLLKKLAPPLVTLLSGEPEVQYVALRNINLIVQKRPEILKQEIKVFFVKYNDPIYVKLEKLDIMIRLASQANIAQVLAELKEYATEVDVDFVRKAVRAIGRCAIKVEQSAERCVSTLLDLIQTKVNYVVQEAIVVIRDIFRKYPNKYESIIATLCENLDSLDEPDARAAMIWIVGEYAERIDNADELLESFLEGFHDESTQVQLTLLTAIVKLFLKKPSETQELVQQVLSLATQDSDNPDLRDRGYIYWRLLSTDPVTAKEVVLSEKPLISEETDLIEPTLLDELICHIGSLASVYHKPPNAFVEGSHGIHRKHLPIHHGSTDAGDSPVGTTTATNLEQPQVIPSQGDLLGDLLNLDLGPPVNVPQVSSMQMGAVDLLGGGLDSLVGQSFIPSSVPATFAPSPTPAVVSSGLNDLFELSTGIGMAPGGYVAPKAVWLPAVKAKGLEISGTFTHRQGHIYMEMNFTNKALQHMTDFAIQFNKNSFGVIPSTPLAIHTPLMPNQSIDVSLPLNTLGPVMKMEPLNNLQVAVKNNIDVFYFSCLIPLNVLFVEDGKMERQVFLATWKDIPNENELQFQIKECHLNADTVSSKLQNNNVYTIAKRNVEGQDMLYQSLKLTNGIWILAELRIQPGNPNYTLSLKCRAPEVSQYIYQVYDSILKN
# [15] = yeast V-ATPase proton transport modulators, S. cerevisiae, pHLuorin, HTS validation (AID 504600; in the data active means response above about 15%;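 further: plate controls were DMSO for no effect and reference compound for full effect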); conditions: S. cerevisiae pHLuorin cytosolic pH, at 10 µM, stronger effect = higher value
# [16] = system: anti-desmoglein-3 scFv antibody binding to human DSG3; assay: inhibitors of anti-DSG3 scFv binding to DSG3, pilot screen, biochemical, validation compound set, bead-based, flow cytometry (AID 588368;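 active means binding below the plate cutoff, the plate median minus 3 SD, with a reading above zero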;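 further: signal is the median channel fluorescence of bead-bound GFP antibody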); conditions: Protein G beads, DSG3-Fc, scFv-GFP binding, at 10 µM, stronger effect = lower value
# [17] = inhibitors of fungal efflux pumps CDR1, CDR2, MDR1, pilot screen, validation compound set, multiplex, phenotypic (AID 588506;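 active means efflux inhibition above 0.42, the validation set average plus 4 SD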;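 further: Nile Red retained in cells so higher fluorescence means more efflux inhibition; 0 = negative control wells and 1 = enniatin B 25 µM full block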); conditions: S. cerevisiae pump-expressing triplex, Nile Red efflux flow cytometry; at 10 µM; stronger effect = higher value; the pumps come from Candida albicans
# [18] = target: ATP-binding cassette sub-family B member 6 (Homo sapiens) (UniProt Q9NP58); assay: ABCB6 transporter inhibitors, pilot screen, K562-ABCB6 cells, flow cytometry, validation set (AID 588550;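 active means inhibition above the screen-wide mean plus 3 SD, about 51%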;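 further: 0% = DMSO wells and 100% = benzethonium chloride 70 µM positive control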); conditions: K562-ABCB6 porphyrin accumulation, 1 h, at 10 µM, stronger effect = higher value
# Chain of ATP-binding cassette sub-family B member 6 (Homo sapiens) (Q9NP58 whole entry, looked up): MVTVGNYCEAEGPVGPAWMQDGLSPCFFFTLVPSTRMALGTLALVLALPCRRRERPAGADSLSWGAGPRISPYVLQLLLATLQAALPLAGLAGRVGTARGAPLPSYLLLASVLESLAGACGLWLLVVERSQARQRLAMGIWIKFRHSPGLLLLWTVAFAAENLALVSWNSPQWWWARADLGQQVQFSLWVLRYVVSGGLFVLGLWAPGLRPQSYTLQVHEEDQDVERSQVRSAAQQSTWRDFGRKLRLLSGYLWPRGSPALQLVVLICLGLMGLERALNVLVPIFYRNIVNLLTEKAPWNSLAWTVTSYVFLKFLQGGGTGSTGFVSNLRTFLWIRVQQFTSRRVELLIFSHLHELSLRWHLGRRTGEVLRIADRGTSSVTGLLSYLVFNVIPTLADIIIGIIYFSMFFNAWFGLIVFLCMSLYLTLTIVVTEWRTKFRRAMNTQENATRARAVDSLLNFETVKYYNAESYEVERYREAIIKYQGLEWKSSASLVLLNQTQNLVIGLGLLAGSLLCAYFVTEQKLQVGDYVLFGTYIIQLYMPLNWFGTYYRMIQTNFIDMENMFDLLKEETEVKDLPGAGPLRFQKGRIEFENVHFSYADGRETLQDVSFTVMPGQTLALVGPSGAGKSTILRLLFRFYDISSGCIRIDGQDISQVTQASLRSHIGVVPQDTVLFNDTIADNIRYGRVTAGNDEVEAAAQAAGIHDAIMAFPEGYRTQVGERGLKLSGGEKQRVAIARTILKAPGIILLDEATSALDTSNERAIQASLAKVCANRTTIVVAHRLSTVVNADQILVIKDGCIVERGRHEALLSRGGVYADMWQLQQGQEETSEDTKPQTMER
# [19] = promoters of myeloid differentiation in arrested cells, primary screen, cell-based, GFP/MAC1 double positive, flow cytometry, validation set (AID 588685;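 active means differentiation response of at least 50%, scaled between solvent and reference control, from cells with both markers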;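 further: compound exposure lasts four days before antibody staining and flow analysis; 0% = DMSO wells and 100% = 5 µM fulvestrant positive control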); conditions: ER-HoxA9 marrow cells, stronger effect = higher value, normalized: vehicle 0, fulvestrant 100
smiles,measurement,setting,value
Cc1cn2c(nc(=O)c3cccnc32)s1,"GTP binding signal, raw median fluorescence (lower = inhibition) (MCF (arbitrary fluorescence units))",[1],126
Cc1c(CN2CCCC(C(=O)c3cccc(Cl)c3)C2)c(=O)n(-c2ccccc2)n1C (stereo not drawn),RGS4–Galpha-o binding response,[2],107% (active)
C/C(=C/C(=O)N1CCN(C)CC1)C(=O)O,RGS4–Galpha-o binding response,[2],109% (active)
CN(C)CCNC(=O)/C(=C/c1cccc([N+](=O)[O-])c1)NC(=O)c1ccccc1,RGS4–Galpha-o binding response,[2],119% (active)
CN(CC(=O)NC1CCCCC1)S(=O)(=O)c1cccc2cccnc12,RGS4–Galpha-o binding response,[2],110% (active)
CC(=O)N1CC[n+]2c(-c3ccc([N+](=O)[O-])cc3)csc21,RGS4–Galpha-o binding response,[2],57% (active)
O=C(Nc1cccc(F)c1)c1coc(=O)c(Br)c1,RGS4–Galpha-o binding response,[2],83.8% (active)
O=[N+]([O-])C(=c1ccc2c(c1)N1C3=C(CCCC3)CC3CCCCC31N=2)[N+](=O)[O-] (stereo not drawn),RGS4–Galpha-o binding response,[2],80.6% (active)
CCN(CC)S(=O)(=O)c1cccc(-c2n[nH]c(=S)n2/N=C/c2ccc(C(=O)OC)cc2)c1,RGS4–Galpha-o binding response,[2],108% (active)
Fc1cc(F)c2nc(Nc3nc4c(F)cccc4s3)sc2c1,RGS4–Galpha-o binding response,[2],110% (active)
CC(NC(=O)COC(=O)C1CCN(S(=O)(=O)c2ccccc2C(F)(F)F)CC1)c1ccccc1 (stereo not drawn),RGS4–Galpha-o binding response,[2],118% (active)
O=C(O)/C=C/c1cn(Cc2ccccc2)nc1-c1cccs1,outcome,[3],inactive
O=C1CCC(=O)N(O)CCCCCNC(=O)CCC(=O)N(O)CCCCCNC(=O)CCC(=O)N(O)CCCCCN1,RGS4–Galpha-o binding response,[2],52.2% (active)
O=C(NC1CC1)c1ccc2c(c1)NC(=O)c1ccccc1S2,RGS4–Galpha-o binding response,[2],113% (active)
CN(C)CCN=c1cc(-c2ccccc2)oc2ccc(Cl)cc12,RGS4–Galpha-o binding response,[2],110% (active)
COc1cc(C(=O)Nc2cc(C(F)(F)F)ccc2N2CCOCC2)ccc1O,RGS4–Galpha-o binding response,[2],79.2% (active)
Cc1ccccc1NC(=S)N(CCCN1CCOCC1)Cc1cccs1,RGS4–Galpha-o binding response,[2],105% (active)
CCN(CC)c1ccc(/C=C(\C#N)C(=O)c2ccc(Br)cc2)cc1,"GTP binding signal, raw median fluorescence (lower = inhibition) (MCF (arbitrary fluorescence units))",[1],0
CCn1c(CSCc2c(Cl)cccc2Cl)n[nH]c1=S,RGS4–Galpha-o binding response,[2],55.9% (active)
O=c1[nH]c2ccccc2s1,RGS4–Galpha-o binding response,[2],88.6% (active)
Cc1ccc(-n2c(SCC(=O)Nc3ncc(Cl)cc3Cl)nc3ccccc32)cc1,RGS4–Galpha-o binding response,[2],86.2% (active)
CCC(=O)N1CCC(C(N)=O)(N2CCCCC2)CC1,RGS4–Galpha-o binding response,[2],133% (active)
same,GFP response vs DMSO,[4],99% (inactive)
same,GFP response vs DMSO,[5],102% (inactive)
same,GFP response vs DMSO,[6],99.8% (inactive)
same,GFP response vs DMSO,[7],104% (inactive)
same,percent response vs DMSO,[8],99.4% (inactive)
NC(=O)Cc1ccc2sc(-c3ccccc3)nc2c1,RGS4–Galpha-o binding response,[2],94.3% (active)
Cc1ccc(C)c(OCC(=O)N2CCN(C(=O)c3ccco3)CC2)c1,RGS4–Galpha-o binding response,[2],83.7% (active)
CC(C)Cc1nc(Nc2ccc(S(=O)(=O)N3CCCC3)cc2)c2nnn(Cc3ccccc3)c2n1,RGS4–Galpha-o binding response,[2],135% (active)
O=C(CN1CCOCC1)Nc1ccccc1,RGS4–Galpha-o binding response,[2],115% (active)
CN(C)S(=O)(=O)Oc1ccccc1C(=O)Nc1ccccc1Cl,RGS4–Galpha-o binding response,[2],114% (active)
Cc1cc(C)nc(/N=C2\NC(=O)CC(C(=O)O)N2c2ccc(Cl)cc2Cl)n1 (stereo not drawn),RGS4–Galpha-o binding response,[2],117% (active)
CCOC(=O)C1=C(c2ccccc2)N=C2SCC(=O)N2C1c1ccc(O)c(OC)c1 (stereo not drawn),RGS4–Galpha-o binding response,[2],121% (active)
COc1ccc(-c2nn(-c3ccccc3)cc2C(=O)Nc2nccs2)cc1OC,RGS4–Galpha-o binding response,[2],90.3% (active)
COc1ccc(CCC(=O)OCC(=O)Nc2ccc(C)c(S(=O)(=O)N(C)C)c2)cc1,RGS4–Galpha-o binding response,[2],84.4% (active)
COc1ccc(C(=O)NNc2cc(C)nc(NNC(=O)c3ccc(OC)cc3)n2)cc1,RGS4–Galpha-o binding response,[2],79.6% (active)
O=C(Nc1cccc(-c2nc3ccccc3[nH]2)c1)c1ccc(C(=O)Nc2cccc(-c3nc4ccccc4[nH]3)c2)cc1,RGS4–Galpha-o binding response,[2],132% (active)
CC(NCCc1ccc(O)cc1)C(O)c1ccc(O)cc1 (stereo not drawn),"GFP response, % of DMSO",[9],101% (inactive)
same,inhibition,[10],-13.9% (inactive)
same,superoxide response (% of plate),[11],96.5% (inactive)
same,aptamer binding inhibition,[12],2% (inactive)
same,response,[13],0.53% (inactive)
same,inhibition,[14],5.41% (inactive)
same,response,[15],-1.74% (inactive)
same,binding (% of control),[16],103% (inactive)
same,efflux inhibition (fraction of control),[17],-0.31 (inactive)
same,inhibition,[18],10% (inactive)
same,differentiation response,[19],-8.19% (inactive)
CC(=O)[C@H]1CC[C@H]2[C@@H]3CCC4=CC(=O)CC[C@]4(C)[C@H]3CC[C@]12C,"GFP response, % of DMSO",[9],96% (inactive)
same,inhibition,[10],21.7% (inactive)
same,superoxide response (% of plate),[11],136% (inactive)
same,aptamer binding inhibition,[12],5% (inactive)
same,response,[13],-14.3% (inactive)
same,inhibition,[14],-3.41% (inactive)
same,response,[15],5.39% (inactive)
same,binding (% of control),[16],99.6% (inactive)
same,efflux inhibition (fraction of control),[17],0.275 (inactive)
same,inhibition,[18],0% (inactive)
same,differentiation response,[19],-1.65% (inactive)
O=c1[nH]cc(F)c(=O)[nH]1,"GFP response, % of DMSO",[9],90% (inactive)
same,inhibition,[10],-45% (inactive)
same,superoxide response (% of plate),[11],100% (inactive)
same,aptamer binding inhibition,[12],-3% (inactive)
same,response,[13],-17.5% (inactive)
same,inhibition,[14],-8.2% (inactive)
same,response,[15],1.44% (inactive)
same,binding (% of control),[16],104% (inactive)
same,efflux inhibition (fraction of control),[17],-0.06 (inactive)
same,inhibition,[18],9% (inactive)
same,differentiation response,[19],-5.73% (inactive)
CC(=O)OCC(=O)[C@@]1(O)CC[C@H]2[C@@H]3CCC4=CC(=O)CC[C@]4(C)[C@H]3[C@@H](O)C[C@@]21C,"GFP response, % of DMSO",[9],97% (inactive)
same,inhibition,[10],-4.6% (inactive)
same,superoxide response (% of plate),[11],101% (inactive)
same,aptamer binding inhibition,[12],-1% (inactive)
same,response,[13],6.11% (inactive)
same,inhibition,[14],-11.1% (inactive)
same,response,[15],2.08% (inactive)
same,binding (% of control),[16],98.4% (inactive)
same,efflux inhibition (fraction of control),[17],-0.26 (inactive)
same,inhibition,[18],-2% (inactive)
same,differentiation response,[19],-1.71% (inactive)
COc1ccc(-c2[nH]ncc2CN(CCO)Cc2cccs2)c(F)c1,"GFP response, % of DMSO",[9],97.2% (inactive)
same,inhibition,[10],5.61% (inactive)
same,superoxide response (% of plate),[11],92.5% (inactive)
same,aptamer binding inhibition,[12],5% (inactive)
same,response,[13],-21% (inactive)
same,inhibition,[14],53.1% (inactive)
same,response,[15],-4.99% (inactive)
same,binding (% of control),[16],99.8% (inactive)
same,efflux inhibition (fraction of control),[17],0.08 (inactive)
same,inhibition,[18],-5% (inactive)
same,differentiation response,[19],-0.18% (inactive)
